Results on 50 molecules are retold here after ChEMBL document CHEMBL3988442, “University of Dundee, Small-Polar-MMV Screening Library” (2021).

In all, about 48,000 compounds went through this assay and about 13,000 (27%) showed an effect of 50% or more. The list shows a part of the results.

The experiment deals with Wolbachia pipientis. Description: Anti-Wolbachia Cell-Based Screen. In kind it is functional. The arrangement: scale not given: in the data most compounds retested in dose-response had high values. The note with it: 5 µM.
As to `CCc1nnc2n1CCN(Cc1ccc3c(c1)OCCO3)C2`, the “Percent Effect” value was 1.979%.

`CCOc1cc(CNc2nnn(C)n2)ccc1OCc1ccc(Cl)cc1`: the “Percent Effect” value amounted to 121.9%.

Consider `COCCN(Cc1ccoc1)C(=O)c1cccnc1SC`, for which the “Percent Effect” value was 9.468%.

Turning to `O=C(CCc1ccc(-n2cnnn2)cc1)Nc1ccncc1`, the “Percent Effect” value turned out to be 118.2%.

For `CCc1nc(C2CCCN2C(=O)c2ccc3c(c2)nc(C)n3C)no1` (stereo not given), the “Percent Effect” value worked out at 0.7608%.

For `COCC1CN(c2ccc(C)nn2)Cc2cnn(C)c21.O=C(O)C(F)(F)F.O=C(O)C(F)(F)F` (stereo not given), the “Percent Effect” value is 88.37%.

Consider `Cc1cnc(N2CCc3c(c(COc4cncnc4)nn3C)C2)nc1`, for which the “Percent Effect” value was determined as 94.36%.

For the molecule `COCCO[C@H]1CCN(C(=O)c2ccno2)[C@H]1Cc1cnn(C)c1`, the “Percent Effect” value is reported as -8.767%.

Take `Cc1ccc2c(c1)N(C(=O)c1c[nH]c(C)cc1=O)CC(C)O2` (stereo not given): the “Percent Effect” value came to 67.22%.

With `CCc1nnc(CN(C)c2nc(C3CCCC3)nc3c2cnn3C)o1`, the “Percent Effect” value is listed as -12.86%.

As to `Cc1ccc2c(c1)nc1n2[C@@H](CNC(=O)c2ccccn2)COC1`, the “Percent Effect” value was 6.729%.

On to `Cc1cc(CN2Cc3ccccc3CC2c2nnc(C)o2)on1` (stereo not given), for which the “Percent Effect” value was 1.784%.

As to `CCc1noc(CN(C)CCC(=O)Nc2ccccc2C#N)n1`, the “Percent Effect” value is 9.134%.

With `O=C(O)c1ccc(N2CCC(Cc3ccccc3)CC2)nn1`, the “Percent Effect” value amounted to 3.318%.

In the case of `COc1ccccc1OCCN1CCCC(c2noc(C3CC3)n2)C1` (stereo not given), the “Percent Effect” value is listed as -3.612%.

Turning to `COc1cc(C)ccc1OCCC(=O)N1CCCC1Cn1cccn1` (stereo not given), the “Percent Effect” value came out at 6.133%.

For `COc1ccc(CC(C)Nc2cccc(SC)c2)cc1` (stereo not given), the “Percent Effect” value was 111.5%.

As for `CCOc1cc(CNC(=O)c2cc(-c3ccccn3)no2)ccn1`, the “Percent Effect” value came to -5.804%.

For `O=C(NCC(c1ccccc1)N1CCOCC1)Nc1cn[nH]c1` (stereo not given), the “Percent Effect” value was found to be 127.8%.

Consider `COc1ccc(F)cc1CSCC(=O)N(C)C1CC1`, for which the “Percent Effect” value was -12.98%.

As to `CC(C)n1ncc2c1NC(=O)CC21C(=O)Nc2c(Cl)cc(Cl)cc21` (stereo not given), the “Percent Effect” value was -10.03%.

As for `O=C(NCCn1ccnc1)c1ccn(-c2cccc(F)c2)n1`, the “Percent Effect” value is 3.245%.

Turning to `O=C(C[C@@H]1COC[C@H]2CN(Cc3ccc(F)cc3)C[C@@H]12)N1CCCCO1.O=C(O)C(F)(F)F`, the “Percent Effect” value is given as 6.294%.

For `CCCn1nc2c(cc1=O)CN(Cc1ncc(C(C)(C)C)o1)CC2`, the “Percent Effect” value is listed as 7.183%.

In the case of `O=C(NS(=O)(=O)Cc1ccon1)c1ccsc1`, the “Percent Effect” value is -7.233%.

On to `N#Cc1cccc(C(=O)Nc2ccc([C@@H](O)[C@H]3COCC(=O)N3)cc2)c1`, for which the “Percent Effect” value is given as -8.801%.

Turning to `CCN1CC2(CCC1=O)CCN(Cc1cccc(C#N)c1)CC2`, the “Percent Effect” value is recorded as -7.959%.

As to `COC[C@@H]1CCC[C@]12CN(S(=O)(=O)c1cn(C)cn1)CCO2`, the “Percent Effect” value worked out at 112.9%.

Take `COc1cc(C)ccc1OCC(=O)Nc1ccnc(OCCN(C)C)c1`: the “Percent Effect” value worked out at 10.45%.

As for `O=C(Cc1ccc(Br)cc1)N1CC(S(=O)(=O)C2CCCCC2)C1`, the “Percent Effect” value is given as -12.58%.

Regarding `COc1ccc(CNC[C@H]2COCc3nc4cccnc4n32)cc1`, the “Percent Effect” value turned out to be -4.105%.

With `O=C1CC(N(C(=O)c2csc(-c3ccccc3)n2)C2CC2)C(=O)N1` (stereo not given), the “Percent Effect” value is recorded as -6.994%.

For the molecule `CS(=O)(=O)NCCC(=O)Nc1ccccc1N1CCc2ccccc21`, the “Percent Effect” value is recorded as 4.986%.

Turning to `O=C(CSC1=NS(=O)(=O)c2cc(F)ccc2N1)Nc1ccc(Cl)cc1`, the “Percent Effect” value is reported as 115.7%.

In the case of `Cc1nnc(CCNC(=O)[C@H]2CNC[C@@H](C(=O)N3CCCC3)C2)s1`, the “Percent Effect” value is listed as 111.1%.

In the case of `O=C1CCCN1CCc1nc(-c2ccsc2)no1`, the “Percent Effect” value is 3.312%.

Turning to `CNC(=O)c1cnn2c(C3CCCN3C)ccnc12` (stereo not given), the “Percent Effect” value is listed as 176.6%.

Turning to `O=C(O)C(F)(F)F.O=C(O)C(F)(F)F.c1csc(CN2CCC3(CC2)CCN(CC2CC2)CC3)n1`, the “Percent Effect” value is 12.33%.

`CN1CSC[C@H]1C(=O)N1CCN(Cc2cccc(F)c2)CC1`: the “Percent Effect” value came to -1.728%.

On to `Cn1cnc(C(=O)N2CC3(CCN(S(=O)(=O)c4ccccc4)C3)C2)c1`, for which the “Percent Effect” value is on record as -0.5352%.

For `CN(C)C1CCCN(Cc2cccc(Cn3cccn3)c2)CC1` (stereo not given), the “Percent Effect” value is on record as -12.17%.

As to `Cn1cc(CN2CCC[C@]3(C[C@@H](Oc4ncccc4F)CO3)C2)cn1.O=C(O)C(F)(F)F.O=C(O)C(F)(F)F`, the “Percent Effect” value came to 104.4%.

Turning to `O=C(c1cccnc1N1CCOCC1)N1CCCC1Cn1cccn1` (stereo not given), the “Percent Effect” value was found to be 1.919%.

Turning to `CCN(C(=O)C1CC1)C(c1cccnc1)c1ccc2c(c1)CCO2` (stereo not given), the “Percent Effect” value is recorded as -9.628%.

As for `Cc1nnc(N2C[C@H](Oc3ccccn3)[C@H]3OCCC[C@H]32)s1.O=C(O)C(F)(F)F.O=C(O)C(F)(F)F`, the “Percent Effect” value is on record as -4.759%.

Turning to `O=C(NCC1CC1)C1=NOC2(CCN(Cc3ccc(Cl)c(F)c3)C2)C1` (stereo not given), the “Percent Effect” value is listed as 0.8389%.

Take `Cc1noc(C)c1CN1CCC2(CC1)C(c1cnn(C)c1)CC(=O)N2C.O=C(O)C(F)(F)F` (stereo not given): the “Percent Effect” value was found to be 113.4%.

Turning to `COC(=O)C(NC(=O)CC(C)C)c1cc(F)ccc1F` (stereo not given), the “Percent Effect” value worked out at 110.3%.

Regarding `COCCn1/c(=N\C(=O)CN(C)S(C)(=O)=O)sc2cccc(F)c21`, the “Percent Effect” value is recorded as 0%.

Regarding `Cc1cc(NC(=O)NCCc2cccnc2)n(C)n1`, the “Percent Effect” value is -22.8%.
